Drawing on PubChem BioAssay AID2845 (The Scripps Research Institute Molecular Screening Center, 2010), this text covers activation for 47 compounds.

Hit rate of the full screen: of about 2,300 compounds, about 2,000 (87%) were called active. Rule as the data show it: active = activation above about 49%; inactive = the rest. So high a share suggests a set chosen from earlier hits. A selection follows.

The test deals with Aryl hydrocarbon receptor (Homo sapiens) (UniProt P35869). The test is described as follows: activators of human aryl hydrocarbon receptor reporter – cell-based, luminescence, luciferase reporter, confirmation (AID 2845).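 Also: HepG2 hepatoma cells carrying a DRE-driven firefly luciferase reporter; 0% = vehicle wells and 100% = reference agonist wells.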 To be noted: human cells, AHR-responsive luciferase reporter, at 9 µM, hits give high values. For orientation: Reporter assays use an easily measured gene product as a stand-in for the process of interest.
Sequence of Aryl hydrocarbon receptor (Homo sapiens) (P35869 whole entry, looked up): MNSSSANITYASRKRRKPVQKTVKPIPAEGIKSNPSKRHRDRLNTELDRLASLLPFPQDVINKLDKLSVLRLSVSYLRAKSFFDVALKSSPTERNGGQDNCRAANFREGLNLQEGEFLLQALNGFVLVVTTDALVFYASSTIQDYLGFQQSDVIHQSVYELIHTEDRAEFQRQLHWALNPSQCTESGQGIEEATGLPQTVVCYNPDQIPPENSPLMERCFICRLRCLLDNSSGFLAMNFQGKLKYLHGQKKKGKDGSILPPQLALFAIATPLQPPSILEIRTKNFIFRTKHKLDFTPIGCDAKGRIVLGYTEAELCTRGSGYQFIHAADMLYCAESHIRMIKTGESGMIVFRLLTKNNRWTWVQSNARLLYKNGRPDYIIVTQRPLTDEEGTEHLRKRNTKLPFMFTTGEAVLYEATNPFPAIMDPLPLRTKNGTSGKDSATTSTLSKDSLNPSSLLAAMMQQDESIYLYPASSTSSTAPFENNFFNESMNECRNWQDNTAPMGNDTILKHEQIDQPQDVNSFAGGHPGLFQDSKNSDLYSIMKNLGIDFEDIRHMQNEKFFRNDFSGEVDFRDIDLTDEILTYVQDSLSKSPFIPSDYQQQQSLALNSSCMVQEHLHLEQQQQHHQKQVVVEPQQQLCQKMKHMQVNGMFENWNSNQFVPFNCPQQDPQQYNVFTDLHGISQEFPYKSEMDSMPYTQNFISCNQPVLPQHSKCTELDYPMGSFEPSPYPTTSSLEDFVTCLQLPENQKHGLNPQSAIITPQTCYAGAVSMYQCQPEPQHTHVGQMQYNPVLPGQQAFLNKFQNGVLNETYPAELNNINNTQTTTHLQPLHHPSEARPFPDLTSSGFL
As to `C/C(=N\NC(=O)CNc1cccc2ccccc12)c1ccc(Br)s1`, the activation is 79.5% (active).

With `Brc1ccc(C2=CC(c3ccco3)n3ncnc3N2)cc1` (configuration not stated), the activation was 90.4% (active).

For the compound `COCCNc1nc(-c2ccccc2)nc2c1oc1ccccc12`, the activation was 121% (active).

`Cc1csc(NC(=S)Nc2cccc(Cl)c2)n1`: the activation is 98.7% (active).

Regarding `Nc1[nH][nH]c(=O)c1N=Nc1ccc2c(c1)OCO2`, the activation is 74.9% (active).

With `O=C(Cn1cncn1)N/N=C/c1c2ccccc2cc2ccccc12`, the activation is 73.7% (active).

`CCc1nc(Nc2ccc3nccnc3c2)c2oc3ccccc3c2n1`: the activation was 120% (active).

With `Cc1ccc(NC(=O)NNC(=O)c2sccc2-n2cccc2)cc1`, the activation was 101% (active).

As to `COc1cccc(OC)c1C(=O)Nc1ccc(N2CCCCC2)cc1`, the activation was 80.7% (active).

As for `Cc1cccc(Nc2nc(-c3ccccc3)cs2)n1`, the activation is 131% (active).

`C/C(CC1CC(C)(C)OC1=O)=N/Nc1nc(-c2ccccc2)cs1` (configuration not stated): the activation was -2.24% (inactive).

Turning to `O=C(Nc1ccc(C2CC2(Cl)Cl)cc1)c1cccc([N+](=O)[O-])c1` (configuration not stated), the activation is 96.2% (active).

In the case of `CCn1ccnc1CN(C)Cc1nc(-c2ccc3c(c2)OCO3)no1`, the activation was 79.9% (active).

Consider `CSc1ncccc1C(=O)Nc1nc2ccc(F)cc2s1`, for which the activation was -8.12% (inactive).

`COc1ccccc1N1CCN(C(=O)c2cc3c(-c4ccc(Cl)cc4)nn(C)c3s2)CC1`: the activation is 102% (active).

Consider `CCOC(=O)c1nc(-c2ccc3c(c2)OCO3)[nH]c1C`, for which the activation was 68.3% (active).

As to `CCN(CC)C(=O)Oc1ccc(Br)cc1C(=O)Nc1ccc(F)c(Cl)c1`, the activation is 124% (active).

Take `Cc1nn2c3cc(N4CCOCC4)ccc3nc2c2ccccc12`: the activation was 85% (active).

For the compound `Cc1cccc(NC(=O)Nc2ccc3c(c2)OCO3)n1`, the activation is 123% (active).

For `Cc1cc(N2CCOCC2)nc(-c2ccc(Br)cc2)n1`, the activation is 60.3% (active).

`COc1ccc(NC(=O)c2ccco2)cc1NC(=O)c1ccc(C#N)cc1F`: the activation is 71.7% (active).

For `Cc1cc(O)c(C(=O)/C=C/c2c(F)c(F)c(F)c(F)c2F)c(=O)o1`, the activation is 69.7% (active).

With `Cc1nnc(NC(=O)/C=C/c2ccco2)s1`, the activation is 127% (active).

Turning to `O=C(NCCCn1ccnc1)c1cc(-c2ccccc2)on1`, the activation was 323% (active).

As to `Cn1cc(Cl)c(C(=O)NNC(=S)Nc2cccc(Cl)c2)n1`, the activation is 75.4% (active).

Regarding `O=C(NC1CC1)C1=C[C@H](c2c[nH]c3ccccc23)C[C@H](OCc2ccc(CO)cc2)O1`, the activation is 27.6% (inactive).

Consider `CCC(=O)NC(=S)Nc1ccc(NC(=O)c2ccco2)c(Cl)c1`, for which the activation is 82% (active).

With `Cc1ccnc(NC(=O)c2ccc(Cl)c([N+](=O)[O-])c2)c1`, the activation is 60.8% (active).

Turning to `Cc1c(C(=O)NCC(c2ccco2)N2CCCC2)oc2ccc(Cl)cc12` (configuration not stated), the activation was 75.5% (active).

`CC(=O)Nc1ccc(-c2nc3ccccc3o2)cc1`: the activation is -4.38% (inactive).

Regarding `Cc1ccc(Cl)cc1NC(=O)C1CCCN(c2cnccn2)C1` (configuration not stated), the activation is 90.8% (active).

With `C=CCNC(=O)CSc1nc2sc(C)c(C)c2c(=O)[nH]1`, the activation is 53% (active).

Take `CN(C)c1nc(Nc2ccc(Cl)c(Cl)c2)nc(N(C)C)n1`: the activation is 129% (active).

As for `Cc1nn(-c2ccccc2)c2[nH]c(C(F)(F)F)cc(=O)c12`, the activation was 52.9% (active).

Turning to `S=c1nc2ccccc2c2nc(-c3cccnc3)[nH]n12`, the activation was 125% (active).

For the compound `CCCCC(=O)Nc1ccc(C(=O)Nc2cc(C(F)(F)F)ccc2Cl)cc1`, the activation is 92.7% (active).

Turning to `CCNC(=S)N1CCC(c2nc3cc(C)c(C)cc3[nH]2)CC1`, the activation is 25.5% (inactive).

Regarding `CC(C(=O)N=Nc1c(O)n(C)c2ccc(Br)cc12)n1cnc2ccccc2c1=O` (configuration not stated), the activation was 73.7% (active).

In the case of `Clc1ccc(Nc2nc(-c3cccs3)cs2)nc1`, the activation is 141% (active).

For `Cc1ccnc(-n2sc3ccccc3c2=O)n1`, the activation is 55.4% (active).

Regarding `COc1ccc(C(=O)Nc2ccccc2C(=O)N/N=C/c2ccccc2OC)cc1`, the activation was 66.5% (active).

Consider `CCSc1ccccc1C(=O)Nc1ccc2c(c1)OCO2`, for which the activation was 101% (active).

Turning to `CSc1ccc(C#N)cc1NC(=O)c1ccc(Cl)cc1`, the activation is 86.5% (active).

On to `O=C(Nc1ccc(OC(F)(F)F)cc1)c1ccc2c(c1)no[n+]2[O-]`, for which the activation was 127% (active).

`O=C(CC1Nc2ccccc2NC1=O)Nc1ccccc1` (configuration not stated): the activation is 119% (active).

Regarding `Cc1ccc(-c2nc(C#N)c(NCCCn3ccnc3)o2)cc1`, the activation was 107% (active).

For the compound `S=c1[nH]nc(-c2cc(-c3ccsc3)n[nH]2)n1-c1ccccc1`, the activation was 103% (active).
